Shown are actives, neighbours in structure and some others; about 2.4% of the full set was active somewhere.
D2 ag-1 = human D2 receptor agonism in beta-arrestin assay. AID 624465. hit rate 0.084% among 360,000. activation, % (test concentration not listed). P14416. DiscoveRx PathHunter D2 beta-arrestin, luminescence, 90 min; 100% = 57 uM dopamine signal; in the data active means activation above about 40%; inconclusive means between about 15% and that limit
Target sequence (P14416 whole entry, looked up): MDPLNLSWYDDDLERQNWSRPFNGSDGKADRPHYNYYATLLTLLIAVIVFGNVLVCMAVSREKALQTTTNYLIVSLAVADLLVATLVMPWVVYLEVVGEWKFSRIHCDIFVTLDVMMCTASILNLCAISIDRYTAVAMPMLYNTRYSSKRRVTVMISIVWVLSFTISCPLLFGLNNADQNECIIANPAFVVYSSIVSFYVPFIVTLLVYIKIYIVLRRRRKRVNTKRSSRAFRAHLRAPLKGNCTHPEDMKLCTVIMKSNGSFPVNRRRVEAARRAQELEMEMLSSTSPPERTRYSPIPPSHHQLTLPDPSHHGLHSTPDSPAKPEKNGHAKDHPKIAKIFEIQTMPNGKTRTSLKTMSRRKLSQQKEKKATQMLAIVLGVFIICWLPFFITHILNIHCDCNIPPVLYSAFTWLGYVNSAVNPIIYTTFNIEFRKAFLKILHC
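Agonist mode: compounds alone added to overnight-plated D2 PathHunter cells for 90 min at 37 C, with 57 uM final dopamine (EC100) defining full response. Beta-arrestin recruitment detected by chemiluminescent reagent, read after 1 h at ambient temperature.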
D2 PAM-1 = positively modulates the human D2 dopamine receptor allosterically | P14416 | HEK293 T-REx D2, calcium flux, EC20 dopamine potentiation | potentiation, % at 10 µM | hit rate 0.34% among 340,000;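 active means potentiation over 3 SD above the plate norm, cut at about 30% in these data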; further: 0% is about no effect
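Using a no-wash calcium dye in inducible, force-coupled HEK293 Trex cells expressing D2, we tracked fluorescence each second for 180 s after compound, then for 180 s after EC20 dopamine to detect augmented signalling.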
D2 PAM-2 = positive allosteric modulators of human D2 dopamine receptor; hit rate 0.23% among 360,000; potentiation, % (no concentration beside the values); AID 624464; DiscoveRx D2 beta-arrestin cells, luminescence, 90 min; 100% = 57 uM dopamine signal; P14416; in the data active means potentiation above about 50%; inconclusive means mostly about 30% to 49%
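PathHunter beta-arrestin assay in DiscoveRx D2 cells. Compounds were added with an EC20 of dopamine (50 nM final) for 90 min at 37 deg C. Luminescence was read 1 h after detection reagent, with 57 uM dopamine as the EC100 control.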
D2 antag = D2 dopamine receptor (human) antagonism; P14416; HEK293 TREx D2 cells, calcium flux, dopamine EC80; inhibition, % at 10 µM; hit rate 2% among 340,000; in the data active means inhibition above about 30%; inactive means below that, where a call was filed; further: 0% is about no effect
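Read-out: kinetic calcium fluorescence (1 cycle/s) in inducible HEK293 T-REx D2 cells after an EC80 dopamine addition that followed 180 s compound preincubation. Loss of the dopamine response indicates antagonism.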
D2 ag-2 = activates the human D2 dopamine receptor | P14416 | HEK293 T-REx D2 cells, calcium flux agonist mode | activation, % at 2 µM | hit rate 0.53% among 340,000 | AID 485358;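 active means activation over 3 SD above normal in the single-dose calcium agonist read, cut at about 30% in these data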; further: 0% is about no effect
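Tetracycline-induced HEK293 Trex cells with D2 receptor force-coupled to calcium signaling, plated overnight at 30 C and loaded with no-wash calcium dye. Calcium flux read kinetically for 180 s after compound addition; responses flag agonists.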
An asterisk follows results filed as active.

What do the screens show for `CC1CC(C)CN(CCOCCSc2ccc(Cl)cc2)C1` (stereo not given)?
D2 ag-1: 0.8; D2 PAM-1: -25.0; D2 PAM-2: -4.7; D2 antag: 64.7*; D2 ag-2: -0.7

Results for N#Cc1sc2nc(-c3ccccc3)cc(-c3ccco3)c2c1N ?
D2 ag-1: -2.3; D2 PAM-1: 0.2; D2 PAM-2: -6.3; D2 antag: 62.3*; D2 ag-2: 0.5

Results for CCCCCCCCC(=O)NCCOc1ccc(OC)cc1 ?
D2 ag-1: -5.0; D2 PAM-1: -8.2; D2 PAM-2: -1.5; D2 antag: 21.1; D2 ag-2: 0.3

What do the screens show for `O=C(CN1CCN(Cc2ccccc2Cl)C1=O)NC1CCCCCCC1`?
D2 ag-1: -1.2; D2 PAM-1: -0.4; D2 PAM-2: 5.3; D2 antag: 31.0*; D2 ag-2: -2.2

How did Cc1[nH]c2ccccc2c1C(=O)CN1CCN(C/C=C/c2ccccc2)CC1 do in these assays?
D2 ag-1: -6.0; D2 PAM-1: -30.3; D2 PAM-2: -44.1; D2 antag: 80.3*; D2 ag-2: 0.4

Results for CCN1CCCC(NC(=O)c2cc([N+](=O)[O-])ccc2OC)C1 (stereo not given) ?
D2 ag-1: -2.5; D2 PAM-1: -13.8; D2 PAM-2: -36.7; D2 antag: 38.5*; D2 ag-2: -0.1

What do the screens show for `COc1ccc(OC)c(NC(=O)CCN2CCN(Cc3ccccc3)CC2)c1`?
D2 ag-1: 2.7; D2 PAM-1: -13.3; D2 PAM-2: -14.4; D2 antag: 23.0; D2 ag-2: 36.3*

How did O=C(N[C@H]1CC1c1ccccc1)c1ccc([N+](=O)[O-])cc1 (stereo not given in full) do in these assays?
D2 ag-1: 0.7; D2 PAM-1: -21.7; D2 PAM-2: -13.3; D2 antag: 32.9*; D2 ag-2: -1.7

What do the screens show for `COc1cccc(CNC(=O)C2CCN(S(=O)(=O)c3c(C)noc3/C=C/c3cccs3)CC2)c1`?
D2 PAM-1: 6.6; D2 ag-2: 1.0

How did Nc1nc(NCCc2ccccc2)nc(NCc2ccccc2)c1[N+](=O)[O-] do in these assays?
D2 ag-1: -1.6; D2 PAM-1: 0.0; D2 PAM-2: 3.2; D2 antag: 45.2*; D2 ag-2: 0.6

Results for C/C(=N\NC(=O)CSCc1ccc([N+](=O)[O-])cc1)c1ccccc1O ?
D2 ag-1: -4.5; D2 PAM-1: -26.9; D2 PAM-2: -41.6; D2 antag: 77.0*; D2 ag-2: 0.0

What do the screens show for `Cc1cc(N)nc(SCC(=O)N2C(C)CCCC2C)n1` (stereo not given)?
D2 ag-1: 0.5; D2 PAM-1: 33.9*; D2 PAM-2: -3.5; D2 antag: -23.2; D2 ag-2: 1.0

What do the screens show for `COc1ccc(NC(=O)CSc2nc3c(cc2C#N)CN(C)CC3)cc1`?
D2 ag-1: -1.9; D2 PAM-1: -21.0; D2 PAM-2: -18.2; D2 antag: 19.0; D2 ag-2: -0.2

What do the screens show for `CC1Cc2ccccc2C(CCc2ccccc2)=N1` (stereo not given)?
D2 ag-1: -3.5; D2 PAM-1: -8.4; D2 PAM-2: -13.9; D2 antag: 13.4; D2 ag-2: 0.0

Results for Cc1nc2ncnn2c(C)c1CCC(=O)N1CCN(c2cccc(Cl)c2)CC1 ?
D2 PAM-1: -0.4

Results for CCOC(=O)c1nc(Nc2ccccc2CC)c2ccccc2n1 ?
D2 ag-1: 0.5; D2 PAM-1: -6.6; D2 PAM-2: 1.4; D2 antag: 33.3*; D2 ag-2: 0.0

What do the screens show for `O=C(CSC1=NCCN1)Nc1ccccc1[N+](=O)[O-]`?
D2 ag-1: -8.9; D2 PAM-1: -17.0; D2 PAM-2: -14.9; D2 antag: -4.7; D2 ag-2: -0.4

How did COc1cc(/C=N/NC(=O)c2cccc3ccccc23)cc(OC)c1O do in these assays?
D2 ag-1: 7.3; D2 PAM-1: 2.9; D2 PAM-2: 7.1; D2 antag: 3.0; D2 ag-2: 0.0

Results for Cc1nc(-c2ccc(F)cc2)c(CC(=O)N2CCN(S(=O)(=O)c3cccc(Cl)c3)CC2)s1 ?
D2 ag-1: -1.5; D2 PAM-1: -1.6; D2 PAM-2: -10.1; D2 antag: 34.1*; D2 ag-2: -1.2

Results for Nc1c(C(=O)N2CCOCC2)sc2nc3c(cc12)CCC3 ?
D2 ag-1: 0.5; D2 PAM-1: 5.0; D2 PAM-2: -0.9; D2 antag: 8.1; D2 ag-2: -0.6

How did O=C(NCc1ccco1)C1CCCN1C(=O)Nc1cccc(Cl)c1 (stereo not given) do in these assays?
D2 ag-1: -2.5; D2 PAM-1: -9.6; D2 PAM-2: 3.9; D2 antag: 56.5*; D2 ag-2: -1.5

What do the screens show for `CCCCOC(=O)c1ccc(NC(=O)c2cc3c(=O)n4cccc(C)c4nc3n2C)cc1`?
D2 PAM-1: 4.8; D2 ag-2: -0.6

Results for CC1CC(=O)Nc2ccccc2N1C(=O)COc1ccc2ccccc2c1 (stereo not given) ?
D2 ag-1: 2.2; D2 PAM-2: 1.5

What do the screens show for `CCOc1ccccc1NC(=O)NCc1ccc2c(c1)OCO2`?
D2 ag-1: -9.2; D2 PAM-1: -11.9; D2 PAM-2: -33.5; D2 antag: 9.1; D2 ag-2: -2.2

Results for CCOc1ccc(CN2CCN(Cc3cccc4c3OCO4)CC2CCO)cc1 (stereo not given) ?
D2 ag-1: -5.5; D2 PAM-1: -29.5; D2 PAM-2: -3.6; D2 antag: -28.2; D2 ag-2: 1.0

What do the screens show for `Fc1c(F)c(F)c(N/N=C/c2c[nH]c3ccccc23)c(F)c1F`?
D2 ag-1: inconclusive; D2 PAM-1: 13.5; D2 PAM-2: 60.2*; D2 antag: -7.0; D2 ag-2: 0.2

What do the screens show for `CC1(Cc2cn(CCC#N)c3ccccc23)OCCO1`?
D2 ag-1: -0.5; D2 PAM-1: -2.4; D2 PAM-2: -5.2; D2 antag: -2.6; D2 ag-2: -0.3

Results for CCOC(=O)CN1C(=O)N(c2ccc(C)c(C)c2)S(=O)(=O)c2ccccc21 ?
D2 PAM-1: -15.2; D2 ag-2: 0.3

Results for O=C(NCC1CCCO1)c1cc2c([nH]c3ccccc32)c(-c2cccc(Br)c2)n1 (stereo not given) ?
D2 ag-1: 6.4; D2 PAM-1: -18.8; D2 PAM-2: -64.5; D2 antag: 33.8*; D2 ag-2: -0.8

Results for N#CCCn1cc(CNC2CCC(O)CC2)c2ccccc21 (stereo not given) ?
D2 ag-1: -1.8; D2 PAM-1: 30.1*; D2 PAM-2: -1.7; D2 antag: 5.0; D2 ag-2: -0.4

Results for Cc1cc2ncn(C3CC(=O)N(Cc4ccccc4)C3=O)c2cc1C (stereo not given) ?
D2 ag-1: 2.7; D2 PAM-1: 39.4*; D2 PAM-2: 11.1; D2 antag: -15.3; D2 ag-2: -0.2

How did Cc1ccc(NC(=O)c2cccc(S(=O)(=O)N3CCc4ccccc4C3)c2)nc1 do in these assays?
D2 ag-1: -2.0; D2 PAM-1: 4.6; D2 PAM-2: -2.8; D2 antag: 30.5*; D2 ag-2: 0.3

What do the screens show for `COc1ccccc1C1CCN(c2cc(O)ccc2[N+](=O)[O-])CC1`?
D2 ag-1: -4.6; D2 PAM-1: -1.1; D2 PAM-2: -11.0; D2 antag: 34.4*; D2 ag-2: 2.5

Assay outcomes (PubChem BioAssay)
